Compounds with a hit are over-represented: about 3.4% of the library has one in this group of screens.
PAFAH2 FP inh: PAFAH2 (human) inhibition | inhibition, % at 3.39 µM | Q99487 | recombinant PAFAH2, FP-rhodamine activity probe, fluorescence polarization | 0.99% of 340,000 active;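 active means inhibition above the mean over all tested compounds plus 3 SD, cut at about 30% in these data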;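 further: inhibitors block probe labeling of enzyme so polarization drops; 0% = enzyme with DMSO and 100% = wells lacking PAFAH2 protein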
PP5 inh: blocks human protein phosphatase 5 activity; P53041; purified PP5c, OMFP substrate fluorescence; inhibition, % at 6.7 µM; 0.18% of 320,000 active; AID 1987;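 active means inhibition above the campaign's mean inhibition across all tested compounds plus 3 SD, cut at about 9.5% in these data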;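 further: 0% = DMSO only and 100% = 100 µM cantharidin control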
Target sequence (P53041 whole entry, looked up): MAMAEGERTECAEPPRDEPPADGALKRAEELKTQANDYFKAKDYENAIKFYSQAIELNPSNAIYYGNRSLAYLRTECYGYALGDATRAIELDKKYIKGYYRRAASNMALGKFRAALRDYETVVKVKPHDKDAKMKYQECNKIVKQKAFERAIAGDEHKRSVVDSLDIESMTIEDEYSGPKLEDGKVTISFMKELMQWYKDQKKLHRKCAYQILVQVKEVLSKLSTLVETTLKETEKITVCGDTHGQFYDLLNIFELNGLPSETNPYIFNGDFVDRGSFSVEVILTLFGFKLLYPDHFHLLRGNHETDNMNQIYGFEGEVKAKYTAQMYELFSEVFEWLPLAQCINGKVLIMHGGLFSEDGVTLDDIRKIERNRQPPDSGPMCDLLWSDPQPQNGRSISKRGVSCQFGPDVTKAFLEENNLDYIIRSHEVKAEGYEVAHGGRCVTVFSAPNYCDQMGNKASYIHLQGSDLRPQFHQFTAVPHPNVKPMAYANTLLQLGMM
PP1 inh: blocks human PP1-alpha phosphatase, a PP5 counter-screen. P62136. purified PP1alpha, OMFP fluorescence. inhibition, % at 6.7 µM. 0.9% of 320,000 active. AID 2235;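 active means inhibition above the mean inhibition of all tested compounds plus 3 SD, computed separately for each screening campaign, cut at about 15% in these data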
PAFAH1B3 inh: blocks human PAF acetylhydrolase 1B catalytic subunit 3 | recombinant PAFAH1B3, FP-rhodamine probe, fluorescence polarization | inhibition, % at 3.39 µM | 0.28% of 340,000 active;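 active means inhibition above the screen-wide average of all tested compounds plus 3 SD, cut at about 25% in these data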;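 further: 0% = enzyme with DMSO only and 100% = wells lacking PAFAH1B3 protein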
PAFAH1B2 FP inh: blocks human PAF acetylhydrolase 1b catalytic subunit 2 | P68402 | recombinant PAFAH1B2, FP-rhodamine activity probe, fluorescence polarization | inhibition, % at 3.39 µM | 1.2% of 340,000 active | AID 492953;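 active means inhibition above the mean of all tested compounds plus 3 SD, cut at about 24% in these data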;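 further: 0% = enzyme with DMSO and 100% = wells lacking PAFAH1B2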
pPAFAH FP inh: inhibitors of human plasma PAF acetylhydrolase (pPAFAH); AID 463082; recombinant pPAFAH, FP-rhodamine probe fluorescence polarization; 1.5% of 330,000 active; inhibition, % at 3.39 µM; Q13093;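 active means inhibition above the mean inhibition across the screen plus 3 SD, cut at about 25% in these data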;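 further: inhibitors block binding of the rhodamine activity-based probe so polarization drops; 0% = enzyme with DMSO and 100% = wells lacking pPAFAH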
* marks the source's active call; other numbers are inactive results; nt = no result shown; ! = not confirmed by another sample.

SMILES	PAFAH2 FP inh	PP5 inh	PP1 inh	PAFAH1B3 inh	PAFAH1B2 FP inh	pPAFAH FP inh
Cc1ccccc1CN1C(=O)/C(=C\c2ccc(C(=O)NCCN3CCOCC3)cc2)Sc2ccccc21	9	4	-1	-3	2	21
O=C(O)CC(NS(=O)(=O)c1ccc(Br)cc1)c1ccco1 (configuration not stated)	7	1	-2	1	28*	0
O=c1c2cc(NC(=S)NC3CCCCC3)ccc2nc2n1CCCCC2	6	2	-1	2	28*	-3
O=C(/C=C/c1ccccc1)OCCCCN=C1NS(=O)(=O)c2ccccc21	-1	2	-3	11	5	0
COc1cc(/C=N/N=C2\CC3CCC2(C)C3(C)C)ccc1O (configuration not stated)	4	2	-4	1	1	0
CCOc1cccc(-c2c(C(=O)N/N=C/c3ccc(C)o3)nnn2-c2nonc2N)c1	2	-1	0	13	5	4
O=C(COC(=O)COc1ccc(Br)cc1)NCCC1=CCCCC1	-1	2	2	-5	30*	11
CCCCN(C(=O)c1ccc(N(C)S(=O)(=O)c2ccc(C)cc2)cc1)c1c(N)n(CC(C)C)c(=O)[nH]c1=O	3	nt	nt	4	2	nt
COc1ccc(CNC(=O)C23CC4CC(CC(Br)(C4)C2)C3)cc1	-8	1	1	2	26*	-1
Cc1c(C(=O)NNC(=S)NCc2ccc(Cl)cc2)oc2ccccc12	3	3	4	0	8	13
O=C(O)CCc1ccc(-c2ccc(Br)cc2)n1-c1ccc(O)cc1	1	nt	nt	0	33*	nt
O=C(OCc1nnc(-c2ccccc2)o1)c1ccc([N+](=O)[O-])s1	31*	4	-5	31*	24	14
O=C(O/N=C1\CCS(=O)(=O)c2sccc21)c1c(F)cccc1F	2	-1	-3	-2	6	8
Cc1cc(-c2ccccc2)c2ccc(NC(=O)C(C)(C)C)nc2n1	-13	3	-2	14	33*	9
COc1cccc2c1C(=O)c1c(O)c3c(c(O)c1C2=O)C[C@@](O)(C(C)=O)C[C@@H]3O[C@H]1C[C@H](N)[C@H](O)[C@H](C)O1	54*	nt	nt	37*	51*	nt
COCCN(C(=O)C1CC(=O)N(Cc2ccccc2)C1)c1nc(-c2ccc([N+](=O)[O-])cc2)cs1 (configuration not stated)	9	2	17*	-7	-10	20
Cc1ccc(NC(=S)N2CC(C)OC(C)C2)cc1C (configuration not stated)	2	nt	nt	-1	8	nt
O=C1COc2ccc(C(=O)COC(=O)c3ncc(Cl)c(Cl)c3Cl)cc2N1	2	0	-2	3	13	24
Cc1ccc(S(=O)(=O)Nc2ccc(Cl)cc2C(=O)c2ccc(F)cc2)cc1	5	2	1	5	43*	5
C[N+](C)(CCOc1ccccc1)Cc1ccccc1 (tested in a mixture with another compound)	3	2	2	6	12	15
COCCNC(=O)/C(C#N)=C/c1cccs1	-2	0	-4	-1	6	6
COc1cc(CCC(=O)OCC(=O)N2CCc3ccccc32)cc(OC)c1OC	-2	3	17*	0	1	3
COCCCn1c(C23CC4CC(CC(C4)C2)C3)n[nH]c1=S	-3	3	2	6	7	-8
O=C(O)CC1S/C(=N/N=C/c2ccc([N+](=O)[O-])cc2)N(c2ccc(O)cc2)C1=O (configuration not stated)	0	3	-4	10	3	3
CC(=O)NCc1ccc(C(=O)COC(=O)COc2ccc(Cl)c(C)c2)s1	4	nt	nt	6	5	27*
SMILES	PAFAH2 FP inh	PP5 inh	PP1 inh	PAFAH1B3 inh	PAFAH1B2 FP inh	pPAFAH FP inh
Cc1ccc(-c2csc(NC(=O)CSc3nnc4c(n3)[nH]c3ccccc34)n2)cc1	-33	0	17*	-10	-6	-7
CCC(CO)Oc1cc(NCc2ccc(Cl)cc2)c2ncn(C(C)C)c2c1 (configuration not stated)	6	nt	nt	7	28*	8
Cc1ccc(N2NC(=O)/C(=C/c3ccc(-c4ccc(Cl)c(C(=O)O)c4)o3)C2=O)cc1C	15	1	1	10	2	0
Cc1ccc(O)c(N=Nc2nccs2)c1	5	3	5	16	3	3
COc1ccc(C(=O)N2CCN(c3ccc(NC(=O)Cc4ccccc4)cc3)CC2)cc1	6	1	1	8	2	10
NS(=O)(=O)c1ccc(CCNC(=O)c2ccc3nccnc3c2)cc1	7	nt	nt	4	8	30*
O=C(CO/N=C/c1ccc(OC(F)F)cc1)NC1CCCCC1	-2	2	-2	6	1	0

Bioassay records (PubChem)
